Measurements reported in PubChem BioAssay (NCI).
The panel holds about 83,000 compounds, 20% with a hit somewhere; the sample as a whole holds those more often.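 The endpoint reported here, percent growth, reads 100 for growth as untreated, 0 for no net growth and -100 for all cells dead.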 A number with no mark means an inactive call. Calls of active or inactive are those of the source. The calls were made as follows: active = growth percent below 10; inactive = the rest.

tested on: IGROV1 ovarian; test: NCI-60 one-dose screen, 48 h (100 = growth as untreated, 0 = no growth, -100 = all killed); details: 10 µM unless noted

Row | SMILES | growth
1 | O=c1oc2ccc(Br)cc2c(=O)n1-c1ccc(Br)cc1F | 9.59% (active)
2 | NCCNc1nc2ccccc2c2c(=O)c3cc(F)cc(Cl)c3sc12 | 71.9%
3 | CCCN1CCN(c2ccc3nc(-c4ccc5nc(-c6cc(OC)ccc6OC)[nH]c5c4)[nH]c3c2)CC1 | 103%
4 | Cc1ccc(C2CC(c3ccc(Nc4nc(NCCO)nc(Nc5ccc(Cl)cc5)n4)cc3)=NN2c2cc(Cl)cc(Cl)c2)cc1 (stereo not drawn) | 87.8%

tested on: OVCAR-3 ovarian; test: as above; details: 10 µM unless noted

Row | SMILES | growth
5 | C=C1C(=O)O[C@H]2[C@H]1CC/C(COC(=O)/C=C\C(=O)O)=C\CC[C@@]1(C)O[C@@H]21 | 113%
6 | CCCCC1CCc2cccc3c(SCC(=O)N(C)c4ccc(Cl)cc4)cc[n+]1c23 (stereo not drawn) | 108%
7 | O=C(c1nc2ccccc2[nH]1)C1C(c2cccc([N+](=O)[O-])c2)C2CC3CCCCC3N2[C@@]12C(=O)Nc1cc(Cl)ccc12 (stereo partly drawn) | 45.5%
8 | O=C1/C(=C/c2ccc(O)cc2)COc2ccc(O)cc21 | 108%
9 | O=C1/C(=C/c2ccc(O)cc2)COc2ccc(O)c(O)c21 | -8.96% (active)
10 | COc1cc2nc(NC3CCCC3)nc(NC3CCN(C(C)C)CC3)c2cc1OC | 89.4%
11 | Cc1ccccc1CNC(=O)C1CN(c2ccc(Cl)cc2)N(c2ccc(Cl)cc2)C1=O (stereo not drawn) | 81.1%
12 | COc1cc(C2CC(c3ccc(Nc4nc(NCCO)nc(N5CCOCC5)n4)cc3)=NN2c2cc(Cl)cc(Cl)c2)cc(OC)c1OC (stereo not drawn) | 56.9%
13 | O=C(c1nc2ccccc2[nH]1)C1C(c2ccc([N+](=O)[O-])cc2)C2CC3CCCCC3N2[C@@]12C(=O)Nc1cc(Cl)ccc12 (stereo partly drawn) | 29.6%
14 | O=C(Cn1cc(COc2ncnc3c2cnn3-c2ccccc2)nn1)Nc1cccc2ccccc12 | 109%
15 | CN1C(=O)N(C)C2Nn3c(s/c(=C\c4ccc(Cl)cc4Cl)c3=O)=NC21 (stereo not drawn) | 30.7%
16 | O=Cc1cc2ccccc2nc1Nc1nccs1 | 55.2%
17 | O=C1/C(=C/c2cccc(O)c2)COc2ccc(O)cc21 | 55.5%
18 | COc1cc2nc(NC3CCC3)nc(NC3CCN(C(C)C)CC3)c2cc1OC | 85.7%
19 | O=C(c1nc2ccccc2[nH]1)C1[C@@H](c2cccc(O)c2)C2CC3CCCCC3N2[C@@]12C(=O)Nc1cc(Cl)ccc12 (stereo partly drawn) | 42.5%
20 | CCN1C(=O)N(c2ccccc2)C2NN=c3s/c(=C4\C(=O)N(C(C)C)c5ccccc54)c(=O)n3C21 (stereo not drawn) | 1.06% (active)
21 | Cc1sc2ncn(CC(=O)Nc3ccc(S(N)(=O)=O)cc3)c(=O)c2c1C | 108%
22 | COC(=O)c1c2c(c(C)[n+]([O-])c1C)C(=O)C(NCc1ccc(F)c(F)c1)=CC2=O | -19% (active)
23 | CNCCNc1nc2ccccc2c2c(=O)c3cccc(OC)c3sc12 | 29.4%
24 | CNCCNc1nc2ccccc2c2c(=O)c3cccc(C)c3sc12 | 47.7%

Row | SMILES | growth
25 | COc1cc(/C=C2\Oc3cc(OCCCN4CCCC4)ccc3C2=O)cc(OC)c1 | -34.6% (active)
26 | COC(=O)[C@H](NC(=O)C1(C)CCC[C@]2(C)[C@H]3C[C@H]4C(C(C)C)=C[C@]3(CC[C@@H]12)[C@@H]1C(=O)CCC(=O)[C@@H]14)C(C)C (stereo partly drawn) | 109%
27 | COc1cc(/C=C2\CN(C)C/C(=C\c3cc(CN4CCCCC4)c(O)c(OC)c3)C2=O)cc(CN2CCCCC2)c1O | 7.74% (active)
28 | O=S(=O)(Nc1ncccn1)c1ccc(NC2Nc3nc4ccccc4nc3S2)cc1 (stereo not drawn) | 109%
29 | O=C1CCC(N2C(=O)c3cccc(NCCCCCCOc4ccc(Nc5nccc(Nc6ccccc6)n5)cc4)c3C2=O)C(=O)N1 (stereo not drawn) | 78.8%
30 | Cc1c(-c2csc(-n3nc(C(F)(F)F)cc3C(F)(F)F)n2)no[n+]1[O-] | 114%
31 | O=C(NCc1ccccc1)C1CN(c2ccc(Cl)cc2)N(c2ccc(Cl)cc2)C1=O (stereo not drawn) | 51.7%
32 | c1ccc2c(c1)oc1cc3sccc3nc12 | 107%
33 | CCCCC1COc2cccc3c2N1C=C/C3=C\C(=O)N(C)c1ccccc1 (stereo not drawn) | 49.2%
34 | COc1cc(/C=C/C(=O)c2ccc(Nc3nc(NCCO)nc(N4CCOCC4)n3)cc2)cc(OC)c1OC | 2.88% (active)
35 | Cc1cccc2c(=O)c3c(sc12)c(NCCCNCCO)nc1ccccc13 | 64.5%
36 | COc1cc(/C=C2\CN(C)C/C(=C\c3cc(CN4CCCC4)c(O)c(OC)c3)C2=O)cc(CN2CCCC2)c1O | 50%
37 | O=C(/C=C/c1ccc(C(F)(F)F)cc1)c1ccc(Nc2nc(NCCO)nc(N3CCOCC3)n2)cc1 | -31.9% (active)
38 | NCCOc1ccccc1/C=C1\c2ccccc2-c2ccc([N+](=O)[O-])cc21 | -49.8% (active)
39 | O=C(/C=C/c1ccc(F)cc1)c1ccc(Nc2nc(NCCO)nc(Nc3ccc(Cl)cc3)n2)cc1 | 77%
40 | O=c1oc2ccc(Br)cc2c(=O)n1-c1ccc(Br)cc1F | 8.18% (active)
41 | NCCNc1nc2ccccc2c2c(=O)c3cc(F)cc(Cl)c3sc12 | -88.6% (active)
42 | CCCN1CCN(c2ccc3nc(-c4ccc5nc(-c6cc(OC)ccc6OC)[nH]c5c4)[nH]c3c2)CC1 | 122%
43 | Cc1ccc(C2CC(c3ccc(Nc4nc(NCCO)nc(Nc5ccc(Cl)cc5)n4)cc3)=NN2c2cc(Cl)cc(Cl)c2)cc1 (stereo not drawn) | 102%
